Here are results for ten compounds from PubChem BioAssay.

Activity calls are given as the source filed them. Unless noted, how the calls were made is not given here.

Experiment [1] in a line: resazurin metabolic signal in HepG2 cells – cell-based, resazurin fluorescence, 24 h, PK04 Diversity Set, profiling panel (AID 1172). Conditions: HepG2 viability, higher = more signal. (In general: The colour change of resazurin is a common sign of viable cells or microbes.)
Experiment [2] is described as follows: budding yeast growth changes without added modifier – OD600, strain BY4716, 24 h, basal condition, primary screen (AID 1173). Conditions: S. cerevisiae BY4716 growth, OD600, 24 h; higher = more signal, called active from +8 up or from −8 down.
Experiment [3] can be described thus: viability profiling in MM1S myeloma cells – cell-based, resazurin fluorescence, basal, 24 h, PK04 Diversity Set, profiling panel (AID 1174).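 Further: MM1S multiple myeloma cell line.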 Conditions: higher = more signal, called active from +8 up or from −8 down.
Experiment [4] concerns the target Dihydroorotate dehydrogenase (quinone), mitochondrial (Plasmodium falciparum (isolate 3D7)) (UniProt Q08210). As to the kind of experiment: inhibition of P. falciparum DHODH – biochemical, C-terminal His tag, absorbance 600 nm, primary screen (AID 1175).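 Further: recombinant parasite enzyme with a five histidine tag at its C terminus.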 Conditions: PfDHODH enzyme, DCIP absorbance 600 nm; higher = more signal, called active from +8 up or from −8 down.

Experiment [5] can be described thus: inhibition of PAO1 biofilm formation – strain PAO1, LB-PBS medium, absorbance 600 nm, primary screen (AID 1176). Conditions: P. aeruginosa PAO1 growth/biofilm, A600, 12 h; higher = more signal.
Experiment [6] in a line: growth modulation of vineyard yeast isolate – strain RM11-1a, OD600, basal, 24 h, primary screen (AID 1177).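 Further: cultures grown under basal conditions with no added stressor.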 Conditions: S. cerevisiae RM11-1a growth, OD600, 24 h; higher = more signal, called active from +8 up or from −8 down.
Experiment [7] is described as follows: growth of efflux-deficient E. coli DRC39 – strain DRC39, OD650, 24 h, E. coli filamentation inducers, primary screen (AID 1178).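 Further: growth measured as culture turbidity by optical density at 650 nm.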 Conditions: E. coli DRC39 acrAB, higher = more signal, called active from +8 up or from −8 down.
Experiment [8] is described as follows: growth of efflux-deficient E. coli DRC39 – strain DRC39, OD650, 48 h, E. coli filamentation inducers, primary screen (AID 1179).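 Further: screen aims at cell division blockers that make cells filament.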 Conditions: E. coli DRC39 delta-acrAB growth, higher = more signal, called active from +8 up or from −8 down.
Experiment [9] is described as follows: viability profiling in RPMI8226 myeloma cells – cell-based, resazurin fluorescence, basal, 24 h, PK04 Diversity Set, profiling panel (AID 1180).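 Further: RPMI8826 multiple myeloma cell line at 5000 cells per well.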 Conditions: higher = more signal.
For experiment [10], the target named is E3 ubiquitin-protein ligase XIAP (Homo sapiens) (UniProt P98170). As to the kind of experiment: small molecules binding XIAP protein – biophysical, small-molecule microarray, fluorescence 635 nm, primary screen (AID 1181).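 Further: score merges 667 nm emission and signal to noise over triplicate slides.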 Conditions: higher = more signal.
Sequence of E3 ubiquitin-protein ligase XIAP (Homo sapiens) (P98170 whole entry, looked up, the tested form may be a part): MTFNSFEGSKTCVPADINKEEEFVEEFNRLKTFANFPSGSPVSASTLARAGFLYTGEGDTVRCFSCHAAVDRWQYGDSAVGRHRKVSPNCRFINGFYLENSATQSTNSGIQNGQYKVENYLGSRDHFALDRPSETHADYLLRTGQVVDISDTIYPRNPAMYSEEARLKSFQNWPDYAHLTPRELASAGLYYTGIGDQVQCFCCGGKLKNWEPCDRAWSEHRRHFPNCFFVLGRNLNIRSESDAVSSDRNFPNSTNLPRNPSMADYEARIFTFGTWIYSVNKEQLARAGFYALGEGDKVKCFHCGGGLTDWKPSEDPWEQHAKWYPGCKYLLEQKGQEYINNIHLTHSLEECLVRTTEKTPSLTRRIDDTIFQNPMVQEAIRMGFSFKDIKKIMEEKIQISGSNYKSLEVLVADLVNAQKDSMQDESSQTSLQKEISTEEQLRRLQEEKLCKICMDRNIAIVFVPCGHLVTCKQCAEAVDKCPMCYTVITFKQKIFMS
In experiment [11] the test system is XIP peptide (Xip251-270) binding. As to the kind of experiment: XIP fragment 251-270 binding compounds – biochemical, small-molecule microarray, fluorescence 635/667 nm, 0.1 µg/mL protein, primary screen (AID 1182). Conditions: fluorescent protein binding, 635 nm, higher = more signal, called active from +8 up or from −8 down.
A further experiment has as its system XIP peptide (Xip251-270). As to the kind of experiment: compounds binding XIP fragment 251-270 – biochemical, small-molecule microarray, fluorescence 635/667 nm, 0.5 µg/mL protein, primary screen (AID 1183). Conditions: fluorescence 635 nm, higher = more signal.
Experiment [12] can be described thus: blood-stage malaria parasite viability loss – strain 3D7, DAPI fluorescence, 100 nL, primary screen (AID 1184).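 Further: parasites grown inside human red blood cells in medium with human serum.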 Conditions: P. falciparum 3D7 growth, 3 d, higher = more signal.
Experiment [13] addresses Homeobox protein Hox-A13 (Mus musculus) (UniProt Q62424). As to the kind of experiment: disruptors of Hoxa13 oligonucleotide interaction – biochemical, fluorescence polarization, labeled oligonucleotide, primary screen (AID 1185). Conditions: Hoxa13:DNA binding, 15 min, higher = more signal, called active from +8 up or from −8 down.
Experiment [14] is described as follows: blockers of DNA damage checkpoint Chk1 activation – imaging, HeLa, hydroxyurea, phospho-Chk1 antibody, percent positive cells, primary screen (AID 1186). Conditions: hydroxyurea-induced phospho-Chk1 immunofluorescence imaging, higher = more signal.
Experiment [15] is described as follows: blockers of DNA damage checkpoint Chk1 activation – imaging, HeLa, hydroxyurea, phospho-Chk1 nuclear intensity, primary screen (AID 1187). Conditions: hydroxyurea-induced phospho-Chk1 immunofluorescence imaging, higher = more signal.

Sequence of Dihydroorotate dehydrogenase (quinone), mitochondrial (Plasmodium falciparum (isolate 3D7)) (Q08210 whole entry, looked up): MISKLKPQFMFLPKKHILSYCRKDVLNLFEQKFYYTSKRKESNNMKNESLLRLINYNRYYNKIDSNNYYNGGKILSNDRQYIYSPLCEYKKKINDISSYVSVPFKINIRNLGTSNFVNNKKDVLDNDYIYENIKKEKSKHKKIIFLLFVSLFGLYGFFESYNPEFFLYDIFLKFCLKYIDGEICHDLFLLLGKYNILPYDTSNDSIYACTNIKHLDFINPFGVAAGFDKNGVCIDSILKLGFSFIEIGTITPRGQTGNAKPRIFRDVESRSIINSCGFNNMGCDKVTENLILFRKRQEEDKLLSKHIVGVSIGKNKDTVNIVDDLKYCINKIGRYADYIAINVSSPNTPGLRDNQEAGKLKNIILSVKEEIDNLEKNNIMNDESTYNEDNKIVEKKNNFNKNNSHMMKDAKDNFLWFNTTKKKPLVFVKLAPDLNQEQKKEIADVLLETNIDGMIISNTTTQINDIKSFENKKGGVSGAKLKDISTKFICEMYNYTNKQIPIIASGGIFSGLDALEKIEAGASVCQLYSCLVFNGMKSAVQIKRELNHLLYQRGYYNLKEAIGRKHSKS
Sequence of Homeobox protein Hox-A13 (Mus musculus) (Q62424 whole entry, looked up): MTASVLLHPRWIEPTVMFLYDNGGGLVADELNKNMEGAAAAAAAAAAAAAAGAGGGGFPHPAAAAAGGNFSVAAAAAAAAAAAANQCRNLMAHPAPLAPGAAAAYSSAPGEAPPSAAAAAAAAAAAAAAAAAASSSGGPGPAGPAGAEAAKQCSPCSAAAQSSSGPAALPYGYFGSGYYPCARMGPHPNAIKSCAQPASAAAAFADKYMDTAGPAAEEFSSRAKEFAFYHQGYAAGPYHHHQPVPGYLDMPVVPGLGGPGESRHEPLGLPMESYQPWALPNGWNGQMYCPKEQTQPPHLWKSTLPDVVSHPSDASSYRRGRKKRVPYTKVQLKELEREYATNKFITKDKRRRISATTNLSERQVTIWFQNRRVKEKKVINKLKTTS

Regarding `O=C(O)[C@@]1(CCS(=O)(=O)c2ccccc2)N=C(c2ccc(OCCCO)cc2)O[C@H]1c1ccccc1`, the z-score in [1] was 0.489; in experiment [2], -1.11 (inactive); in [3], 0.409 (inactive); in experiment [5] it was -1.27 (inactive); in experiment [6], -0.357 (inactive); in experiment [7], 0.28 (inactive). For the same compound, the z-score is -0.275 (inactive) in [8]; 1.26 in experiment [9]; -0.471 in [12]; -5.76 (inactive) in experiment [13]; 0.0733 (inactive) in experiment [14]; 0.0816 (inactive) in experiment [15]. The composite z-score in experiment [4] is -0.0555 (inactive); in [10], 0.0952; in experiment [11], 1.15 (inactive); with XIP peptide (Xip251-270), 0.392.

For the compound `COCCOC(=O)N1C(=O)[C@@]2(c3ccccc31)[C@H](C(=O)N1CCCCCCC1)[C@H]1C(=O)O[C@H](c3ccccc3)[C@H](c3ccccc3)N1[C@@H]2c1ccc(OCCO)cc1`, the z-score in experiment [1] is -0.329; in [2], 1.79 (inactive); in experiment [3] it was -0.44 (inactive); in [5], 2.29 (inactive); in [6], 2.47 (inactive); in experiment [7], -0.643 (inactive). Besides, the z-score is -0.623 (inactive) in [8]; -0.281 in experiment [9]; -2.03 in experiment [12]; -15.8 (active) in [13]; -0.261 (inactive) in experiment [14]; -0.268 (inactive) in experiment [15]. Further, the composite z-score in experiment [4] was 1.15 (inactive); in experiment [10], 2.5; in experiment [11], 6.55 (inactive); in the experiment with XIP peptide (Xip251-270) it was 0.992.

For the compound `O=C(O)[C@H](Cc1ccccc1)n1cc(-c2ccccc2)nn1`, the z-score is 0.562 in experiment [1]; 0.0419 (inactive) in [2]; 0.0284 (inactive) in experiment [3]; 0.738 (inactive) in experiment [5]; -0.14 (inactive) in experiment [6]; -0.0353 (inactive) in [7]. The z-score in [8] was -0.202 (inactive); in [9], -0.46; in experiment [12] it was 0.0447; in [13], -1.17 (inactive); in [14] it was 0.425 (inactive); in experiment [15] it was -0.0072 (inactive). The composite z-score in experiment [4] was -0.0341 (inactive); in experiment [10] it was 0.0812; in experiment [11], -0.152 (inactive); in the experiment with XIP peptide (Xip251-270), 0.297.

In the case of `COc1cc(CO)cc(I)c1O[C@H]1C=C(C(=O)NCCO)C[C@@H](NC[C@@H]2CCCO2)[C@@H]1O`, the z-score in experiment [1] was 0.773; in experiment [2], -0.813 (inactive); in experiment [3] it was -0.292 (inactive); in [5], 0.0694 (inactive); in [6] it was 0.683 (inactive); in experiment [7] it was 1.16 (inactive). Besides, the z-score in experiment [8] was 0.915 (inactive); in [9] it was 0.577; in experiment [12] it was -1.22; in [13] it was -6.95 (inactive); in experiment [14], -0.399 (inactive); in experiment [15] it was -1.01 (inactive). The composite z-score in [4] was 0.459 (inactive); in experiment [10], -0.13; in [11] it was 0.546 (inactive); in the experiment with XIP peptide (Xip251-270), 0.711.

Consider `CCCC[C@H]1C[C@@H]1[C@@H]1N(P(=O)(c2ccccc2)c2ccccc2)C[C@@](O)(c2ccccc2)CC12CC2`, for which the z-score in experiment [1] was 2.63; in [2], -0.763 (inactive); in experiment [3], 1.07 (inactive); in [5], 0.122 (inactive); in [6] it was 0.781 (inactive); in [7] it was -0.446 (inactive). Besides, the z-score is -0.412 (inactive) in [8]; -1.79 in experiment [9]; -1.22 in [12]; -2.37 (inactive) in experiment [13]; 0.0682 (inactive) in experiment [14]; 0.228 (inactive) in [15]. In addition, the composite z-score in experiment [4] was -0.244 (inactive); in experiment [10], 0.0447; in experiment [11], -0.0646 (inactive); with XIP peptide (Xip251-270) it was -0.0749.

In the case of `O=C1[C@@]23C=C(Br)[C@H](C[C@@H]2COC3)[C@]12CO2`, the z-score is -0.845 in experiment [1]; -10.2 (active) in experiment [2]; -0.874 (inactive) in experiment [3]; 0.732 (inactive) in [5]; -0.384 (inactive) in [6]; -0.0135 (inactive) in experiment [7]. Besides, the z-score in experiment [8] was -0.0637 (inactive); in [9], -0.741; in experiment [12], 1.81; in experiment [13], -7.3 (inactive); in [14], 0.825 (inactive); in [15], 0.343 (inactive). In addition, the composite z-score in [4] was -1.91 (inactive); in experiment [10], -0.105; in experiment [11], -0.0125 (inactive); in the experiment on XIP peptide (Xip251-270), -1.48.

In the case of `C=CCNC(=O)[C@H]1[C@@H]2C(=O)O[C@@H](c3ccccc3)[C@@H](c3ccccc3)N2[C@@H](c2ccc(O)cc2)[C@]12C(=O)Nc1ccc(C#CCCO)cc12`, the z-score in experiment [1] was 1.13; in experiment [2], 0.189 (inactive); in experiment [3], 1.16 (inactive); in experiment [5], -0.42 (inactive); in experiment [6] it was 0.957 (inactive); in experiment [7], 0.516 (inactive). The z-score in experiment [8] is 0.567 (inactive); in experiment [9], 1.08; in [12] it was 0.093; in experiment [13], -4.04 (inactive); in experiment [14], -0.266 (inactive); in experiment [15], -0.136 (inactive). Further, the composite z-score in experiment [4] was 0.0992 (inactive); in experiment [10] it was -0.198; in experiment [11], -0.0879 (inactive); in the experiment on XIP peptide (Xip251-270), -0.227.

With `Cc1ccc(S(=O)(=O)N2C[C@@H](C(=O)O)[C@H](Sc3ccccc3)C[C@H]2c2ccccc2)cc1`, the z-score in [1] is -0.199; in experiment [2] it was -0.638 (inactive); in [3], -0.26 (inactive); in experiment [5] it was 0.409 (inactive); in [6], -0.339 (inactive); in [7], -0.529 (inactive). Further, the z-score in experiment [8] was -1.55 (inactive); in [9] it was -0.911; in experiment [12] it was -0.0652; in experiment [13], -7 (inactive); in [14] it was 0.442 (inactive); in [15], 0.283 (inactive). Also, the composite z-score in experiment [4] was -1.43 (inactive); in experiment [10], -0.303; in experiment [11], 0.117 (inactive); in the experiment with XIP peptide (Xip251-270), 0.779.

As to `O=C1C2C=CC(C(O)c3ccc(F)cc3)N(Nc3ccc([N+](=O)[O-])cc3)C2C(=O)N1c1ccccc1` (stereo not given), the z-score in [1] is 0.349; in experiment [2], 0.579 (inactive); in [3] it was -0.115 (inactive); in experiment [5], 0.862 (inactive); in [6], -0.228 (inactive); in [7] it was -1.47 (inactive). The z-score in [8] was -0.639 (inactive); in experiment [9] it was -0.152; in experiment [12], -0.255; in [13] it was -4.16 (inactive); in experiment [14] it was 0.137 (inactive); in experiment [15], 0.653 (inactive). For the same compound, the composite z-score in experiment [4] was -0.0421 (inactive); in experiment [10] it was 0.135; in experiment [11], 0.224 (inactive); in the experiment on XIP peptide (Xip251-270), 0.942.

As for `COC(=O)[C@@]1(Cc2ccccc2)[C@H]2c3cc(C(=O)N(C)C)n(Cc4ccc(OC)c(OC)c4)c3C[C@H]2CN1C(=O)c1ccccc1`, the z-score is -0.872 in [1]; 0.721 (inactive) in [2]; -0.799 (inactive) in experiment [3]; 0.302 (inactive) in experiment [5]; 0.358 (inactive) in experiment [6]; -0.874 (inactive) in experiment [7]. Also, the z-score is -0.695 (inactive) in experiment [8]; -2.19 in experiment [9]; -1.44 in experiment [12]; -4.39 (inactive) in experiment [13]; 0.639 (inactive) in experiment [14]; 0.614 (inactive) in experiment [15]. The composite z-score in experiment [4] is -0.831 (inactive); in experiment [10] it was -0.289; in experiment [11], 0.713 (inactive); in the experiment on XIP peptide (Xip251-270), 0.664.
